In PubChem BioAssay AID1159580 (chemical genetic matrix, 2015):
Where “and” joins values, the source holds several entries; their conditions need not be identical. Equal entries are not always repeated. The whole screen tested about 5,500 compounds, of which about 2,000 (36%) were called active. Inconclusive results (about 18%) are left out. Rule as the data show it: active = normalized growth mostly below about 0.91 (no sharp cut-off); inconclusive = no clear call, values can overlap the other calls; inactive = mostly above about 0.92. The list shows a part of the results.

Assay: chemical genetic growth profiling, strain panel (AID 1159580);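 also: tested at 20 µM; growth read once vehicle control cultures reached saturation at 30 °C; 1 = growth at the plate median or of vehicle wells; lower values mean less growth of the strain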
Conditions: S. cerevisiae deletion strains, growth OD

Measured: normalized growth

CC(C)(C)NCC(O)COc1cccc2c1C[C@H](O)[C@H](O)C2 (stereo not given in full)
inactive: locus YAL021C, strain ccr4, stronger effect = lower value 0.99 | locus YAL026C, strain drs2, stronger effect = lower value 1.01 | locus YAL030W, strain snc1, stronger effect = lower value 0.995 | locus YBL061C, strain skt5, stronger effect = lower value 1 | locus YBR009C, strain hhf1, stronger effect = lower value 0.999 | locus YBR021W, strain FUR4, stronger effect = lower value 1.03 | locus YBR023C, strain chs3, stronger effect = lower value 1.01 | locus YBR171W, strain sec66, stronger effect = lower value 1.01 | locus YBR229C, strain ROT2, stronger effect = lower value 1.01 | locus YBR231C, strain swc5, stronger effect = lower value 1 | locus YBR279W, strain paf1, stronger effect = lower value 1 | locus YCL011C, strain gbp2, stronger effect = lower value 1 | locus YCL016C, strain dcc1, stronger effect = lower value 1 | locus YCL029C, strain bik1, stronger effect = lower value 0.997 | locus YCL061C, strain MRC1, stronger effect = lower value 1.01 | locus YCL069W, strain vba3, stronger effect = lower value 1 | locus YCR088W, strain abp1, stronger effect = lower value 1 | locus YDL005C, strain med2, stronger effect = lower value 1.01 | locus YDL035C, strain GPR1, stronger effect = lower value 0.983 | locus YDL040C, strain nat1, stronger effect = lower value 0.999 | locus YDL074C, strain BRE1, stronger effect = lower value 1.06 | locus YDL101C, strain DUN1, stronger effect = lower value 0.999 | locus YDL134C, strain PPH21, stronger effect = lower value 1 | locus YDL185W, strain tfp1, stronger effect = lower value 0.96 | locus YDL192W, strain arf1, stronger effect = lower value 0.982 | locus YDR001C, strain nth1, stronger effect = lower value 1.01 | locus YDR069C, strain doa4, stronger effect = lower value 1 | locus YDR101C, strain arx1, stronger effect = lower value 1.05 | locus YDR137W, strain rgp1, stronger effect = lower value 1.01 | locus YDR150W, strain NUM1, stronger effect = lower value 0.992 | locus YDR159W, strain sac3, stronger effect = lower value 1 | locus YDR162C, strain NBP2, stronger effect = lower value 0.964 | locus YDR195W, strain ref2 0.999 | locus YDR297W, strain sur2, stronger effect = lower value 1 | locus YDR318W, strain mcm21, stronger effect = lower value 0.979 | locus YDR334W, strain swr1, stronger effect = lower value 1.02 | locus YDR335W, strain msn5, stronger effect = lower value 1 | locus YDR388W, stronger effect = lower value 0.989 | locus YDR392W, strain spt3, stronger effect = lower value 1.01 | locus YDR502C, strain sam2, stronger effect = lower value 0.99 | locus YEL003W, strain gim4, stronger effect = lower value 1 | locus YEL037C, strain rad23, stronger effect = lower value 1.01 | locus YEL061C, strain CIN8 (second series), stronger effect = lower value 1.01 | locus YEL061C, strain CIN8, stronger effect = lower value 0.999 | locus YER015W, strain faa2, stronger effect = lower value 0.999 | locus YER016W, strain bim1, stronger effect = lower value 1.01 | locus YER110C, stronger effect = lower value 0.976 | locus YER111C, strain swi4, stronger effect = lower value 1 | locus YER155C, strain BEM2 (second series), stronger effect = lower value 0.997 | locus YER155C, strain BEM2, stronger effect = lower value 0.999 | locus YER167W, strain BCK2, stronger effect = lower value 0.996 | locus YFR010W, strain ubp6, stronger effect = lower value 1.02 | locus YGL078C, strain dbp3, stronger effect = lower value 0.989 | locus YGL086W, strain mad1, stronger effect = lower value 1.02 | locus YGL167C, strain pmr1, stronger effect = lower value 1 | locus YGL173C, strain kem1, stronger effect = lower value 1.01 | locus YGL227W, strain vid30, stronger effect = lower value 1.01 | locus YGL240W, strain doc1, stronger effect = lower value 1 | locus YGL248W, strain PDE1, stronger effect = lower value 1.01 | locus YGL253W, strain hxk2, stronger effect = lower value 1.02 | locus YGR135W, strain pre9, stronger effect = lower value 0.951 | locus YGR229C, strain SMI1, stronger effect = lower value 0.989 | locus YGR252W, strain gcn5, stronger effect = lower value 0.986 | locus YHR013C, strain ard1, stronger effect = lower value 1.03 | locus YHR027C, strain rpn1, stronger effect = lower value 1 | locus YHR030C, strain SLT2, stronger effect = lower value 0.992 and 1.02 | locus YHR079C, strain IRE1 (second series), stronger effect = lower value 0.987 | locus YHR079C, strain IRE1, stronger effect = lower value 1.01 | locus YHR094C, strain hxt1, stronger effect = lower value 0.995 | locus YHR129C, strain ARP1, stronger effect = lower value 0.991 | locus YHR142W, strain chs7, stronger effect = lower value 1.01 | locus YHR200W, strain rpn10, stronger effect = lower value 0.987 | locus YIL066C, strain RNR3, stronger effect = lower value 1 | locus YIL073C, strain SPO22, stronger effect = lower value 0.883 | locus YIL125W, strain kgd1, stronger effect = lower value 0.998 | locus YIR030C, strain dcg1, stronger effect = lower value 0.984 | locus YJL092W, strain hpr5, stronger effect = lower value 1.01 | locus YJL095W, strain BCK1 (second series), stronger effect = lower value 1.01 | locus YJL095W, strain BCK1, stronger effect = lower value 1.02 and 1.04 | locus YJL115W, strain asf1, stronger effect = lower value 1.02 | locus YJL129C, strain trk1, stronger effect = lower value 1 | locus YJL134W, strain LCB3, stronger effect = lower value 0.989 | locus YJL154C, strain vps35, stronger effect = lower value 0.995 | locus YJL164C, strain tpk1, stronger effect = lower value 1 | locus YJL166W, strain qcr8, stronger effect = lower value 1 | locus YJL168C, strain set2, stronger effect = lower value 1 | locus YJL187C, strain SWE1 (second series), stronger effect = lower value 1.01 | locus YJL187C, strain SWE1, stronger effect = lower value 1.01 | locus YJR043C, strain POL32, stronger effect = lower value 1 | locus YJR066W, strain TOR1, stronger effect = lower value 1
